The whole screen tested about 320,000 compounds, of which about 2,200 (0.69%) were called active.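 How the source made its calls: active means inhibition above the mean of all tested compounds plus 3 SD, cutoff set per campaign (cut at about 30% in these data); inactive means the rest.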 The sample as a whole holds a higher share of actives than the screen did.
What follows are molecules tested against Bcl-2-like protein 1 (Homo sapiens) (UniProt Q07817) (assay: Bcl-xL/Bim BH3 interaction blockers – biochemical, fluorescence polarization, HTS, primary screen (AID 2129;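 further: 0% = DMSO wells and 100% = unlabeled Bim-BH3 peptide competitor; inhibitors lower millipolarization by displacing the labeled peptide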)). Conditions: GST-Bcl-xL / FITC-Bim BH3 peptide fluorescence polarization; at 10.9 µM; hits give high values.
Sequence of Bcl-2-like protein 1 (Homo sapiens) (Q07817 whole entry, looked up): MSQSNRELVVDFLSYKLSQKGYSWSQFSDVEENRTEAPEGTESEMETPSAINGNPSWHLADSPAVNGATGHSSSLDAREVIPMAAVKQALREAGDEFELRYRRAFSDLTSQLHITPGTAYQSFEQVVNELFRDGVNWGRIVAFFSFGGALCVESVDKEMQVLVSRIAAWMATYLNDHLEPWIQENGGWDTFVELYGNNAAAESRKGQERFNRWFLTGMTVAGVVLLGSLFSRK
`Cc1cccn2c(=O)c3cc(C(=O)NCC4CCCO4)c(=N)n(Cc4ccc(F)cc4)c3nc12` (stereo not drawn) was tested, and the inhibition was 0.48% (inactive). With `CCOc1ccc(N2C(=O)Nc3ccccc3C2(O)C(=O)NCc2ccco2)cc1` (stereo not drawn) the inhibition was 2.5% (inactive). For `N#CC1=C(N)C(C#N)(C#N)[C@H](c2ccsc2)[C@H]2COCC=C12`, the inhibition was 37.8% (active). `CSc1nc2ccccc2cc1/C=C(\C#N)c1ccc(Cl)cc1Cl` was tested, and the inhibition was 1.93% (inactive). With `COC(=O)c1sc(=S)n(-c2ccc(Cl)cc2)c1C` the inhibition was 8.78% (inactive). For `Cc1ccc(SCC(=O)NNC(=O)c2ccc(S(C)(=O)=O)cc2)cc1`, the inhibition was 1.39% (inactive). In the case of `Cc1nnc(NC(=O)/C=C/c2ccco2)s1`, the inhibition is reported as 39.6% (active). With `CC(C)(C)n1ncc2c(=O)n(Cc3ccc(Cl)cc3)cnc21` the inhibition was 4.43% (inactive). `O=C(O)CC/C(=N\NC(=O)c1ccc(F)cc1)c1ccc(Br)cc1` was tested, and the inhibition was 2.98% (inactive). For `O=C(NCc1ccncc1)C1CCCN(S(=O)(=O)c2ccc(Br)cc2)C1` (stereo not drawn), the inhibition was 9.21% (inactive). `COc1ccc(CCn2c(=N)c(C(=O)NCC3CCCO3)cc3c(=O)n4cccc(C)c4nc32)cc1OC` (stereo not drawn) was tested, and the inhibition was 1.5% (inactive). For `CCCCCCCNc1nc(Cl)nc(NCCO)n1`, the inhibition was 5.24% (inactive). With `O=C(c1ccc(F)c(S(=O)(=O)N2CCOCC2)c1)N(CCc1ccccc1)Cc1ccccc1` the inhibition was 31.7% (active). `COc1ccc(OC)c(CCNC(=O)CCn2ccc3cc(S(=O)(=O)N4CCCC4)ccc32)c1` was tested, and the inhibition was 0.09% (inactive). In the case of `Cc1cccc(OCC(=O)NCC(=O)N/N=C/c2ccc(N(C)C)cc2)c1`, the inhibition is reported as 2.63% (inactive). For `CSCCC(NC(=O)c1ccco1)C(=O)OCC(=O)Nc1ncc(Cl)c(C)c1Cl` (stereo not drawn), the inhibition was 17.7% (inactive). `Cc1cc(C)cc(NC(=O)NCc2ccccn2)c1` was tested, and the inhibition was 0.71% (inactive). `O=C(Nc1ccccc1N1CCCC1)c1ccc(F)c(S(=O)(=O)N2CCOCC2)c1` was tested, and the inhibition was 1.14% (inactive). With `COC/C=C/C1=CC2=CC(=O)C(C)(OC(=O)CCC(=O)OC)C(=O)C2=CO1` (stereo not drawn) the inhibition was 46.1% (active). For `Cc1ccc(CS(=O)(=O)CCC(=O)NCc2ccc(F)cc2)cc1`, the inhibition was -0.6% (inactive). With `COc1ccc(CN2CCCC(N3CCc4ccccc4C3)C2)c(O)c1` (stereo not drawn) the inhibition was -3.09% (inactive). `COc1ccc(CCn2ccc(O)c(Cc3ccc(Cl)cc3Cl)c2=O)cc1OC` was tested, and the inhibition was 4.67% (inactive). In the case of `Cc1ccc(/C=N/NC(=O)COc2ccccc2-c2ccccc2)cc1`, the inhibition is reported as 68.1% (active). For `Cc1c(Cl)cnc(NC(=O)COC(=O)c2ccc(S(=O)(=O)NCc3ccco3)cc2)c1Cl`, the inhibition was 35.9% (active). In the case of `CN(C(=O)CSc1nnc(-c2ccc3c(c2)OCO3)o1)C1CCS(=O)(=O)C1` (stereo not drawn), the inhibition is reported as 3.5% (inactive). `CC1CCN(C(=O)COC(=O)c2cc(=O)[nH]c3ccccc23)CC1` was tested, and the inhibition was 2.08% (inactive). For `CSc1ccc(CN2C(=O)NC3(CCCCCC3)C2=O)cc1`, the inhibition was 0.37% (inactive). With `CCC1(C)Cc2c(sc3nc(SC)[nH]c(=O)c23)CO1` (stereo not drawn) the inhibition was 0.11% (inactive). With `CS(=O)(=O)N(CC(=O)NCc1ccco1)c1ccc2c(c1)OCO2` the inhibition was 5.67% (inactive). In the case of `O=C(c1ccc(Cl)cc1)N1N=C(c2ccccn2)CC1(O)C(F)(F)F` (stereo not drawn), the inhibition is reported as -13% (inactive). For `COCCn1c(N)c(N(Cc2ccccc2)C(=O)C2CCCCC2)c(=O)[nH]c1=O`, the inhibition was -0.25% (inactive). For `COc1ccc(CN2CCn3ncc(C(=O)Nc4ccc(Cl)cc4Cl)c3C2=O)cc1`, the inhibition was 2.02% (inactive). `CCCC(C)c1nnc(NC(=O)C2CC(=O)N(c3ccc(OCC)cc3)C2)s1` (stereo not drawn) was tested, and the inhibition was 7.2% (inactive). In the case of `CNC(=S)NNC(=O)c1oc2nc(-c3ccccc3)cc(-c3ccco3)c2c1N`, the inhibition is reported as 30.6% (active). In the case of `COCCn1c(N)c(NCc2ccccc2)c(=O)[nH]c1=O`, the inhibition is reported as 64.6% (active). In the case of `N#C/C(=C(/O)COC(=O)COc1ccc(Cl)cc1)c1nc2ccccc2[nH]1`, the inhibition is reported as -9.4% (inactive). For `CN1c2ccc(C=O)c3c(C=O)ccc(c23)N(C)C1(C)C`, the inhibition was 144% (active). In the case of `C[n+]1ccc(C(=O)NCc2ccccc2)cc1`, the inhibition is reported as -12.9% (inactive). In the case of `CC1(OC(=O)CCc2ccccc2)C(=O)C=C2C=C(c3ccc(C#N)cc3)N(CCc3ccccn3)C=C2C1=O` (stereo not drawn), the inhibition is reported as 25.8% (inactive). With `Cc1ccc(NC2CCCN(C(=O)CCC3(C)CC3)C2)cc1C` (stereo not drawn) the inhibition was 4.16% (inactive). For `COc1cc(C(=O)NCc2cc3cc(Cl)ccc3n2C)cc(OC)c1OC`, the inhibition was 1.45% (inactive). In the case of `CC(=O)c1ccc(-c2ccc(Cn3c(C)nc4cc(N)c(C)nc43)cc2)cc1`, the inhibition is reported as -0.35% (inactive). For `CN(C)S(=O)(=O)c1ccc(Cl)c(NC(=O)COC(=O)CC(NC(N)=O)c2ccc(Cl)cc2)c1` (stereo not drawn), the inhibition was -5.65% (inactive). With `CCOC(=O)N1CCN(S(=O)(=O)c2cc(Br)cc3c2N(C(=O)C2CC2)CC3)CC1` the inhibition was -4.43% (inactive). `CCN(CC)S(=O)(=O)c1ccc(N2CCN(C)CC2)c(NC(=O)Nc2ccccc2F)c1` was tested, and the inhibition was 5.12% (inactive). With `O=C(CSC(=S)N1CCCCC1)c1c(F)cccc1F` the inhibition was 3.52% (inactive). `COc1ncnc2c1N=C1CC(C)(C)CC(N)=C1S2` was tested, and the inhibition was 163% (active). For `O=C(O)c1cc(Cl)c(Cl)cc1C(=O)Nc1cccc2ncccc12`, the inhibition was 5.65% (inactive). For `CC[C@]1(O)CC2CN(CCc3c([nH]c4ccccc34)[C@@](C(=O)OC)(c3cc4c(cc3OC)N(C=O)[C@H]3[C@@](O)(C(=O)OC)[C@H](OC(C)=O)[C@]5(CC)C=CCN6CC[C@]43[C@@H]65)C2)C1` (stereo partly drawn), the inhibition was 15% (inactive). With `CCOc1cc(CNCCN(C)C)c(Cl)cc1OCC(=O)NCCc1ccccc1` the inhibition was -0.08% (inactive). `COc1ccc(-c2nc(CS(=O)CC(=O)NCc3ccccc3)c(C)o2)cc1OC` (stereo not drawn) was tested, and the inhibition was 4.97% (inactive). `Cc1ccc(S(=O)(=O)N(C)C)cc1NC(=O)c1n[nH]c(=O)c2ccccc12` was tested, and the inhibition was -2.28% (inactive). With `O=C(/C(=C/c1cccc(Cl)c1)c1nc2ccccc2[nH]1)c1ccccc1` the inhibition was -0.83% (inactive). In the case of `O=C(COc1cccc(Cl)c1)NCc1ccccc1`, the inhibition is reported as 3.14% (inactive). With `CCCCCN(C(=O)NC(=O)Nc1ccccc1C)S(C)(=O)=O` the inhibition was 2.62% (inactive). For `COc1cccc2cc(S(=O)(=O)c3ccc(C)cc3)/c(=N/NS(=O)(=O)c3ccc(C)cc3)oc12`, the inhibition was 5.22% (inactive). For `CCOc1ccc2nc(N3CCCN(C(=O)Nc4ccccc4C)CC3)c(C#N)cc2c1`, the inhibition was 46.6% (active). For `COC(=O)c1ccc(C)c(NC(=O)C2CC(=O)N(C3CCCC(C)C3C)C2)c1` (stereo not drawn), the inhibition was 4.61% (inactive).

From PubChem BioAssay AID2129 (The Scripps Research Institute Molecular Screening Center, 2009)
